This note sets out measurements from PubChem BioAssay (NCATS).

In test [1] the test system is Zika virus NS2B-NS3 protease (linked construct). The test can be described thus: Primary screen NINDS Rhodamine qHTS for Zika virus inhibitors (AID 1347160). Note: % is set by controls: 0 for no effect and ±100 for the full control effect; nearly all actives have a fitted effect of over 55% in size. Summed up:
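Purified NS2B-NS3 protease with the NS2B hydrophilic domain joined by a flexible linker (25 nM) in 10 mM Tris-HCl pH 8.0, 0.01% Tween 20, preincubated 15 min at RT with compound; Rhodamine110 peptide substrate 1.5 µM; fluorescence change over 15 min; 4-parameter Hill fit.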
(In qHTS, concentration-response curves come from the screen itself.)

In test [2] the target is Calcium and integrin-binding protein 1 (Homo sapiens) (UniProt Q99828). The test can be described thus: Primary qHTS for Identification of Calcium Integrin Binding Protein 1 (CIB1) Competitor (AID 1508620).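 Note: GST tagged CIB1 binding a fluorescein labelled alphaIIb integrin peptide tracer; top concentration of the series differs between compounds; % is set by controls: 0 for no effect and ±100 for the full control effect.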 Summed up:
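Fluorescence polarization competition: CIB1-GST (1 uM final) preincubated with compound 15 min at room temperature, then FITC-labeled alphaIIb peptide (100 nM final) added for another 15 min. Polarization read at Ex 480/Em 540.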

Test [3] is described as follows: Primary qHTS for inhibitors of nuclear receptor binding SET domain protein 2 (NSD2) in an isogenic RCH-ACV NSD2 p.E1099K mutant (9B) (AID 1645876). Note: nearly all actives have a fitted effect of over 70% in size. Note: potency is the fitted concentration of half-maximal effect.
Test [4] addresses Glutathione peroxidase 1 (Homo sapiens) (UniProt P07203). The test can be described thus: Primary qHTS Assay for Inhibitors of Recombinant Selenoprotein Glutathione Peroxidase 1 (GPX1) (AID 1845191). For activity, negative = inhibition: % is set by controls: 0 for no effect and ±100 for the full control effect. Note: nearly all actives have a fitted effect of over 65% in size. The gist of the method: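 Recombinant GPX1 (10 nM final) was preincubated with compound for 30 min at room temperature, then reacted with 1 mM GSH, 0.5 mM CHP, 0.5 mM NADPH and 100 nM glutathione reductase; NADPH fluorescence (340/450 nm) was read at 0 and 15 min.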

The target of test [5] is Phospholipid hydroperoxide glutathione peroxidase GPX4 (Homo sapiens) (UniProt P36969). In words: Primary qHTS Assay for Inhibitors of Recombinant Selenoprotein Glutathione Peroxidase 4 (GPX4) (AID 1845192). Note: nearly all actives have a fitted effect of over 65% in size. Summed up: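 GR-coupled readout: 100 nM GR, 1 mM GSH, 0.5 mM NADPH; NADPH fluorescence (ex 340/em 450 nm) read at t=0 and after 15 min RT. GPX4 200 nM, preincubated 30 min with compound; substrate 0.5 mM CHP.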
Phospholipid hydroperoxide glutathione peroxidase GPX4 (Homo sapiens), sequence (P36969 whole entry, looked up): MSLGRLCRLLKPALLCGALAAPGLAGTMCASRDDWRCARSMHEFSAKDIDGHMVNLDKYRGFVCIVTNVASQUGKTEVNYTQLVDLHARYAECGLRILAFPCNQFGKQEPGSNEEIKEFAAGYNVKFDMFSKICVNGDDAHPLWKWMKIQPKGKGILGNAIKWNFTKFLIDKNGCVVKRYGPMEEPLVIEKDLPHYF

Test [6] is described as follows: Primary fluorescence-based thiol-reactive (MSTI) qHTS assay for identification of artifact compounds. (AID 1845221).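 Note: thiol-reactive compounds lower the probe fluorescence signal; nearly all actives have a fitted effect of over 65% in size.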 Summed up:
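One-hour, room-temperature, dark incubation of compound with 4 uM MSTI in PBS (pH 7.4, 2% DMSO) precedes a fluorescence read at 525 nm excitation, 598 nm emission; Hill-equation fitting yields concentration-response values.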

Test [7] relates to Nanoluciferase (engineered Oplophorus gracilirostris luciferase). In words: Primary Nanoluciferase (NLuc) qHTS assay for identification of artifact compounds. (AID 1845222).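 Note: NLuc secreted into diluted conditioned medium of S16 cells; 0% = DMSO and -100% = no enzyme.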 Summed up:
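Using secreted nanoluciferase in S16 culture medium (0.22 um filtered, 1:55 dilution), compounds were preincubated 15 min at RT. Signal was generated with Nano-Glo reagent (1:100) over 5 min.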

For test [8], the system named is CRL-7250. In words: Cytotoxic Profiling of Annotated Libraries Using Quantitative High-Throughput Screening (AID 1296008). For max response: % is set by controls: 0 for no effect and ±100 for the full control effect. Note: nearly all actives have a fitted effect of over 60% in size. Note: potency is the fitted concentration of half-maximal effect. The conditions noted are these: Five cell lines viability, CellTiter-Glo ATP luminescence, 48-72 h; max response: active compounds read low. Summed up: (§1)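 Compounds were pin-transferred onto cells and incubated 48 or 72 hr at 37 degree Celsius, 95% humidity. CellTiter-Glo was added, plates sat 10 min at room temperature, then ATP-coupled luminescence was imaged as the viability read-out.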
In general terms: ATP-based viability assays read luminescence as a measure of living cells.

For test [9], the system named is HEK293. Described as above. The conditions noted are these: Five cell lines viability, CellTiter-Glo ATP luminescence, 48-72 h; max response: active compounds read low. The gist of the method: as §1
Test [10] deals with HaCat. Described as above. As to conditions: Five cell lines viability, CellTiter-Glo ATP luminescence, 48-72 h; max response: active compounds read low. Summed up:
as §1

Test [11] concerns NIH3T3. The description is as above. The conditions noted are these: Five cell lines viability, CellTiter-Glo ATP luminescence, 48-72 h; max response: active compounds read low. The gist of the method:
as §1

Test [12] relates to C33A. The test can be described thus: Primary qHTS to identify gynecologic anti-cancer compounds using libraries of approved drugs and bioactive compounds (AID 1345084). Note: nearly all actives have a fitted effect of over 55% in size. Note: potency is the fitted concentration of half-maximal effect. The conditions noted are these: Gynecologic cancer cell panel viability, ATPlite luminescence, 48 h; series mostly up to 57.5 µM. Summed up:
(§2)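 In this quantitative HTS, cell killing is estimated from loss of ATP-dependent luciferase light. Cells see five compound concentrations over a 48 h exposure.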

The test system of test [13] is Es-2. The description is as above. As to conditions: Gynecologic cancer cell panel viability, ATPlite luminescence, 48 h; series mostly up to 57.5 µM. The gist of the method:
as §2

Test [14] deals with Hek293T. The description is as above. The conditions noted are these: Gynecologic cancer cell panel viability, ATPlite luminescence, 48 h, control line for the selectivity index; series mostly up to 57.5 µM. Summed up: as §2
The subject of test [15] is PA-1. Described as above. As to conditions: Gynecologic cancer cell panel viability, ATPlite luminescence, 48 h; series mostly up to 57.5 µM. The gist of the method:
as §2

In test [16] the test system is Tov-21-G. The test is described as above. As to conditions: Gynecologic cancer cell panel viability, ATPlite luminescence, 48 h; series mostly up to 57.5 µM. Summed up:
as §2

Test [17] deals with Tov112D. The test is described as above. The conditions noted are these: Gynecologic cancer cell panel viability, ATPlite luminescence, 48 h; series mostly up to 57.5 µM. The gist of the method:
as §2

Test [18] has as its target Luciferin 4-monooxygenase (Photinus pyralis) (UniProt P08659). In words: Primary firefly luciferase (FLuc) qHTS assay for identification of artifact compounds. (AID 1845220). Note: nearly all actives have a fitted effect of over 60% in size. As to conditions: outcome: dose series up to 54.1 µM unless noted. Summed up: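 In this counter-screen for luciferase artifacts, test compounds met substrate (10 uM each luciferin and ATP) before 10 nM enzyme started the reaction. Light output was measured 5 min later.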

The test system of test [19] is CASKI. The test can be described thus: Primary qHTS to identify gynecologic anti-cancer compounds using libraries of approved drugs and bioactive compounds (AID 1345084). Note: nearly all actives have a fitted effect of over 55% in size. Note: potency is the fitted concentration of half-maximal effect. The conditions noted are these: Gynecologic cancer cell panel viability, ATPlite luminescence, 48 h; series mostly up to 57.5 µM. Summed up:
as §2

Test [20] relates to OV90. Described as above. As to conditions: Gynecologic cancer cell panel viability, ATPlite luminescence, 48 h; series mostly up to 57.5 µM. Summed up: as §2

Each structure is given as a SMILES string. Unmarked numbers belong to inactive results. Records with an inconclusive call do not appear. The source made the active and inactive calls. Calls come from the whole dose curve; as a rule, active = well fitted curve in the direction sought with a large enough effect; inconclusive = small, poorly fitted or top-dose-only effect, or another doubt; inactive = no such curve, though single readings can be large; an effect the other way counts as inactive or inconclusive.

Glutathione peroxidase 1 (Homo sapiens), sequence (P07203 whole entry, looked up): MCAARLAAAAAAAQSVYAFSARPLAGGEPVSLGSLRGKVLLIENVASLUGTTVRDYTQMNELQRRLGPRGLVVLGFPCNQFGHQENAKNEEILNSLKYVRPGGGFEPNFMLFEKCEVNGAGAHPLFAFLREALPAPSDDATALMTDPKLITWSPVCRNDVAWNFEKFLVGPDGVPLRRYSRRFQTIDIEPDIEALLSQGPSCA
Calcium and integrin-binding protein 1 (Homo sapiens), sequence (Q99828 whole entry, looked up): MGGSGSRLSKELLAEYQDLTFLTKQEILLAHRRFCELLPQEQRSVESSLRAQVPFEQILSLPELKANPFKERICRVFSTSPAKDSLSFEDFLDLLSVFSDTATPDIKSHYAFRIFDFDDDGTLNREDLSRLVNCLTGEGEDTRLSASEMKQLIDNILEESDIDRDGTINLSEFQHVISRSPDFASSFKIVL

Take `CO[C@@H]1C[C@H](O[C@H]2CC[C@@]3(C)C(CCC4C3CC[C@]3(C)[C@@H](C5=CC(=O)OC5)[C@@H](OC(C)=O)CC43O)C2)O[C@H](C)[C@@H]1O[C@H]1O[C@H](CO[C@@H]2O[C@H](CO)[C@@H](O)[C@H](O)[C@H]2O)[C@@H](O)[C@H](O)[C@H]1O` (stereo partly drawn): the Potency entry in test [1], in test [2], in test [4] and in test [5] was “inactive” in each case. Besides, the Potency in test [3] is 346 nM (active); in test [8], 491 nM (active); in [9], 873 nM (active); in test [10] it was 1550 nM (active); in test [12], 631 nM (active); in [13], 1260 nM (active). Further, the Potency is 2000 nM (active) in test [14], 2000 nM (active) in test [15], 794 nM (active) in [16] and 316 nM (active) in test [17]. For the same compound, the activity change, negative = thiol reactive in test [6] is 43.8% [at 11.5 µM]. Moreover, the activity, negative = inhibition in [7] is 1.29% [at 11.6 µM]. In addition, the max response in test [11] was -8.42%.

For `CC(=O)OC[C@]12C[C@H](O)C(C)=C[C@H]1O[C@@H]1[C@H](O)[C@@H](O)[C@@]2(C)[C@]12CO2`, the Potency result in [1], in [2], in test [4], in test [5], in [6] and in test [7] was “inactive” each time. In addition, the Potency in [3] was 898 nM (active); in [8], 4040 nM (active); in [9] it was 1010 nM (active); in [10], 10100 nM (active); in test [11], 1430 nM (active); in test [12], 5620 nM (active). For the same compound, the Potency in test [19] is 7940 nM (active); in test [13], 6310 nM (active); in test [14] it was 1780 nM (active); in [20] it was 12600 nM (active); in test [15] it was 2000 nM (active); in test [16], 8910 nM (active). In addition, the Potency in test [17] was 10000 nM (active). Also, in [18], the outcome was inactive.

In the case of `C[C@@H]1CN(Cc2ccc(F)cc2)CCN1C(=O)COc1ccc(Cl)cc1NC(N)=O`, the Potency result in [1], in test [2], in test [4], in test [5], in [6] and in test [7] was “inactive” throughout. In test [16], the Potency entry is “inactive”. The compound was classed as inactive in test [18]. Besides, the Potency in test [8] was 731 nM (active); in [9], 1300 nM (active); in test [12], 2510 nM (active); in test [20] it was 8910 nM (active). Also, the max response in test [10] was -27%.

Consider `COC1C=CC23c4cc5c(cc4COC2(O)CN(C)C3C1)OCO5` (stereo not drawn), for which the Potency entry in test [1], in test [2], in test [3], in [4], in [5] and in test [6] was “inactive” in each case. Moreover, the Potency entry in [7], in [12], in [19], in test [13], in test [14] and in test [20] was “inactive” throughout. For the same compound, the Potency result in [16] and in [17] was “inactive” throughout. The result in test [18] and in test [10] was inactive. The max response in test [8] was -6.96%; in test [9], -0.372%; in test [11], -0.709%.

As for `CC1=CC2OC3[C@H](O)C[C@@](C)([C@]34CO4)[C@@]2(CO)[C@H](O)C1=O` (stereo partly drawn), the Potency result in test [1], in test [2], in test [4], in [5], in test [6] and in test [7] was “inactive” in each case. In addition, the Potency in test [3] is 1630 nM (active); in test [8] it was 3260 nM (active); in [9], 1640 nM (active); in test [10], 14600 nM (active); in test [11], 1300 nM (active); in [13], 10000 nM (active). In addition, the Potency in test [16] is 14100 nM (active). The result in [18] was inactive.
